Pf Dd2 growth: P. falciparum Dd2 growth inhibition; SYBR Green, 72 h; stronger effect = lower value; activity change, % at 10 µM; 94,000 compounds, 2.3% hits; in the data active means activity change below about -80%; inconclusive means no clear call, values can overlap the other calls
C diff HTS: blocks growth of Clostridium difficile. Clostridium difficile clinical isolate growth, OD600, 24 h; stronger effect = lower value. growth activity, negative = inhibition, % at 16 µg/mL (by protocol). 86,000 compounds, 0.25% hits. AID 1259249;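 active means mean growth activity at or below -80% and every replicate also at or below -80%; inconclusive means mean at or below -80% but some replicate above -80%; inactive means mean growth activity above -80%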;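 further: 0% = DMSO wells and -100% = levofloxacin 16 µg/mL wells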
Starred values were filed as active, the others as inactive; ? = inconclusive; . = no result shown; ! = not active in a repeat. Compounds with a hit are over-represented: about 2.3% of the library has one in this group of screens.

SMILES | Pf Dd2 growth | C diff HTS
C[C@H](CO)N1C[C@H](C)[C@@H](CN(C)Cc2ccc(F)cc2)Oc2ncc(C#CCN(C)C)cc2C1=O | -20.4 | 0.4
C[C@@H]1CN([C@H](C)CO)C(=O)c2cc(NC(=O)CCCN(C)C)ccc2O[C@@H](C)CCCCO[C@H]1CN(C)Cc1ccc(C(F)(F)F)cc1 | -85.9* | 5.3
C[C@@H]1CN([C@@H](C)CO)C(=O)c2cc(NC(=O)Nc3ccc(F)cc3)ccc2O[C@@H](C)CCCCO[C@H]1CN(C)CC1CCCCC1 | -77.6 | 7.0
COc1ccc(CN(C)C[C@H]2Oc3c(NC(=O)C4CCOCC4)cccc3C(=O)N([C@@H](C)CO)C[C@@H]2C)cc1 | 23.4 | -0.5
C[C@@H]1CCCCO[C@@H](CN(C)Cc2ccc(C(=O)O)cc2)[C@H](C)CN([C@H](C)CO)C(=O)c2cc(NC(=O)CCCN(C)C)ccc2O1 | 10.8 | 4.9
Cc1ccccc1-c1ccc(C2[C@H]3CNC[C@@H]2N3C(=O)Nc2ccc(Cl)cc2)cc1 (stereo partly drawn) | 13.9 | -97.4*!
Cc1ccc(-c2ccc3c(c2)O[C@@H](CN(C)Cc2ccncc2)[C@H](C)CN([C@H](C)CO)S3(=O)=O)cc1 | -83.9* | -26.8
CC(C)C#Cc1ccc2c(c1)O[C@@H](CN(C)C(=O)C1CCC1)[C@@H](C)CN([C@H](C)CO)S2(=O)=O | -43.8 | .
C[C@H](CO)N1C[C@H](C)[C@H](CN(C)C(=O)c2ccccc2F)Oc2cc(C#CCN(C)C)ccc2S1(=O)=O | -28.3 | -7.1
C[C@@H]1CCCCO[C@@H](CN(C)CC2CCCCC2)[C@@H](C)CN([C@@H](C)CO)C(=O)c2cc(NC(=O)Nc3ccc4c(c3)OCO4)ccc2O1 | -65.7 | -3.4
CCCNC(=O)N1[C@@H](C#N)[C@H](c2ccc(-c3ccccc3F)cc2)[C@@H]1CO | -62.8 | -4.6
C[C@@H]1CN([C@@H](C)CO)C(=O)c2cccc(NC(=O)c3nc4ccccc4s3)c2O[C@H]1CN(C)Cc1ccc(C(=O)Nc2ccccc2N)cc1 | -91.3* | .
C[C@H](CO)N1C[C@H](C)[C@H](CN(C)Cc2ccccc2)OCc2ccccc2-c2ccccc2C1=O | -14.9 | .
Cc1ccccc1S(=O)(=O)N1[C@H](CO)[C@@H](c2ccc(C#CC3CC3)cc2)[C@@H]1C#N | -86.9* | 4.7
C[C@@H]1CN([C@H](C)CO)C(=O)c2cc(NC(=O)Nc3cccc4ccccc34)ccc2O[C@@H](C)CCCCO[C@H]1CN(C)S(=O)(=O)c1ccc(Cl)cc1 | ? | 5.3
Cc1cc(C(=O)Nc2cccc3c2O[C@@H](CN(C)Cc2ccncc2)[C@H](C)CN([C@H](C)CO)C3=O)n(C)n1 | 2.8 | 1.5
C[C@@H]1CN([C@H](C)CO)C(=O)c2cccc(NS(=O)(=O)c3ccccc3)c2O[C@H]1CN(C)Cc1ccc(Oc2ccccc2)cc1 | -86.0* | 14.7
C/C=C/c1ccc([C@H]2[C@@H](CO)N3CCCCN(C(=O)Nc4cc(F)ccc4F)C[C@@H]23)cc1 | -32.4 | 0.5
O=C(Nc1ccc(C(F)(F)F)cc1)N[C@H]1CC[C@@H](CCNC(=O)c2ccccc2F)O[C@H]1CO | -22.4 | 1.6
C[C@H](CO)N1C[C@H](C)[C@H](CN(C)CC2CCCCC2)OCCCC[C@H](C)Oc2ccc(NC(=O)Nc3ccc(F)cc3)cc2C1=O | -86.7* | -9.5
O=C(c1ccccc1F)N1CC(=O)N2[C@H](C1)[C@@H](c1ccc(-c3ccc(F)cc3)cc1)[C@@H]2CO | -89.1* | -9.1
C[C@H](CO)N1C[C@H](C)[C@H](CN(C)C(=O)c2ccncc2)OCCCC[C@H](C)Oc2ccc(NC(=O)CCC(F)(F)F)cc2C1=O | 6.5 | 0.8
COc1ccc(C[C@H]2CCc3cnnn3COC[C@@H](C(C)C)NC2=O)cc1 | . | -4.7
C[C@@H]1CCCCO[C@@H](CN(C)S(=O)(=O)c2ccc(F)cc2)[C@H](C)CN([C@@H](C)CO)C(=O)c2cc(NC(=O)Nc3ccc(C(F)(F)F)cc3)ccc2O1 | 10.7 | .
COc1ccc(S(=O)(=O)Nc2ccc3c(c2)C(=O)N([C@@H](C)CO)C[C@H](C)[C@H](CN(C)S(=O)(=O)c2ccc(Cl)cc2)OCCCC[C@H](C)O3)cc1 | -73.2 | -2.8
N#C[C@H]1[C@H](c2ccc(C#Cc3ccccc3F)cc2)[C@@H](CO)N1C(=O)C1CCCC1 | -86.9* | 23.4
Cc1ccc(S(=O)(=O)N(C)C[C@@H]2OCCCC[C@@H](C)Oc3ccc(NC(=O)Nc4ccccc4)cc3C(=O)N([C@H](C)CO)C[C@H]2C)cc1 | -84.8* | 16.6
COc1cccc(CNC(=O)[C@@H]2[C@@H](CO)[C@@H]3Cn4c(cccc4=O)[C@H]2N3C(=O)C2CCCC2)c1 | 50.9 | -3.1
COc1ccccc1-c1ccc2c(c1)O[C@@H](CN(C)S(=O)(=O)c1ccc(C)cc1)[C@H](C)CN([C@@H](C)CO)S2(=O)=O | -83.9* | 5.0

High-throughput results deposited in PubChem by Broad Institute.
